Here are results for eight molecules from PubChem BioAssay (NCATS).

In assay [1] the target is Cytochrome P450 1A2 (Homo sapiens) (UniProt P05177). As to the kind of experiment: p450-cyp1a2 (AID 410; calls by dose curve; note: potency is the fitted concentration of half-maximal effect). The gist of the method:
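Luminescent readout of luciferin formed from Luciferin-ME by human CYP1A2; data normalized against complete inhibition by 57 uM furafylline. Enzyme 20nM, substrate 100uM at Km, 100mM KPO4 buffer, 60 min reaction at room temperature.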

The target in assay [2] is Glucocorticoid receptor (Homo sapiens) (UniProt P04150). Nature of the assay: GR-GFP Redistribution (AID 450;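 active = compounds whose dose series gives a full or clear partial fitted curve of increased nuclear translocation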; note: potency is the fitted concentration of half-maximal effect). As to conditions: U2OS GR-GFP nuclear translocation, laser cytometry, 2 h.
Glucocorticoid receptor (Homo sapiens), sequence (P04150 whole entry, looked up): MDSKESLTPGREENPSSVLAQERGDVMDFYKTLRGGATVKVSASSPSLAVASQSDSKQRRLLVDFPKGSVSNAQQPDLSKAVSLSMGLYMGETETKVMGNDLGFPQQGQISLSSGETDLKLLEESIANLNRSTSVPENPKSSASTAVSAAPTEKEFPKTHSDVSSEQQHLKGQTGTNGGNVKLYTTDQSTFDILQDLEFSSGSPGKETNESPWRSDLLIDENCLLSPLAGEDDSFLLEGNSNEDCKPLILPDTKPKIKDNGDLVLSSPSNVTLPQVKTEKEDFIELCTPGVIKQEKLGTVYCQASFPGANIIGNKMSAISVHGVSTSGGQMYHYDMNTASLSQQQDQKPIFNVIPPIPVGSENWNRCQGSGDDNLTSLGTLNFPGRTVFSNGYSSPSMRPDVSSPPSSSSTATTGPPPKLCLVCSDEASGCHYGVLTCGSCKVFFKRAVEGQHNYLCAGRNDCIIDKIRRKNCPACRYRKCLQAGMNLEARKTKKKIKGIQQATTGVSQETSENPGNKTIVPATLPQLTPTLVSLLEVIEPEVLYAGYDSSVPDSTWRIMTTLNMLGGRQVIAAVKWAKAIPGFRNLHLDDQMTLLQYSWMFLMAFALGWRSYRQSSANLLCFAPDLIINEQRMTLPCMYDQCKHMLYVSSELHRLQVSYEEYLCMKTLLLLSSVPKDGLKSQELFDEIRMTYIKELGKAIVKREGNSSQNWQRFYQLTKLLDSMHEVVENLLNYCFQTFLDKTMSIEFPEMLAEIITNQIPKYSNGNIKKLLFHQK
The target is the same in assay [3]. Nature of the assay: GR-EFC Redistribution (AID 451; calls by dose curve; note: potency is the fitted concentration of half-maximal effect). As to conditions: CHO-K1 GR-EFC translocation, beta-gal luminescence, 2 h. The gist of the method:
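Translocation of GR-ED fusion to nuclear EA restores b-gal, read by luminescence after 1 h room-temperature detection. Engineered CHO-K1 biosensor cells, 1,000/well, exposed 2 h at 37 C to titrations up to 46 uM final.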

Assay [4] addresses 3',5'-cyclic-AMP phosphodiesterase 4B (Homo sapiens) (UniProt Q07343). Nature of the assay: qHTS Assay for Inhibitors of PDE-IV (AID 607; active = well fitted activation curve with a large enough effect in the main read-out, with a control signal flat, not every such curve was filed as active). The gist of the method:
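Live HEK293 cells with a modified cyclic nucleotide-gated (CNG) channel report intracellular cAMP via membrane-potential dye fluorescence (ex 535/em 590 nm). Endogenous PDE-IV was targeted. Compounds were tested at up to 22.9 uM final; RO 20-1724 100 uM served as control.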
Background: Quantitative high-throughput screening tests each substance at several concentrations.

In assay [5] the target is Cytochrome P450 2D6 (Homo sapiens) (UniProt P10635). Nature of the assay: qHTS Assay for Inhibitors and Substrates of Cytochrome P450 2D6 (AID 891).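 Note: luciferin methyl ether substrate demethylated by CYP2D6 with NADPH regeneration; nearly all actives have a fitted effect of over 60% in size.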 The gist of the method: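 Human CYP2D6 (5 nM) with 30 uM Luciferin-ME EGE (at Km) in 100 mM KPO4, compound preincubated 10 min, then NADPH regeneration system for 60 min at room temperature. Luciferin read by luminescence; normalized to 1.43 uM quinidine.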
Cytochrome P450 2D6 (Homo sapiens), sequence (P10635 whole entry, looked up): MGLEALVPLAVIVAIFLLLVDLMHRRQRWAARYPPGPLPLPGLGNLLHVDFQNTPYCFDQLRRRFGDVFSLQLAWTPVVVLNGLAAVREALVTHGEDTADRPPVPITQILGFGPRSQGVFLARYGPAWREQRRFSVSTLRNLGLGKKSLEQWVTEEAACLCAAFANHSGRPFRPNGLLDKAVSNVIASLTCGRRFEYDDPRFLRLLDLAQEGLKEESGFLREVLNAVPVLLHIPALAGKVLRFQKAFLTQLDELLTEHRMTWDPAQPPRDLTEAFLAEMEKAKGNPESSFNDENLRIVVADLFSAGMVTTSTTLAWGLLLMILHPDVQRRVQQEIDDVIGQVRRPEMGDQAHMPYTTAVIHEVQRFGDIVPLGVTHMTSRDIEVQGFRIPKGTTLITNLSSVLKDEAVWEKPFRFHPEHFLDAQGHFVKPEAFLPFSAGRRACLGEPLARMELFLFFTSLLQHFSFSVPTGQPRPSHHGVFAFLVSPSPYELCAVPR

Assay [6] concerns the target Mitogen-activated protein kinase 10 (Mus musculus) (UniProt Q61831). Nature of the assay: JNK3 AlphaScreen Assay (AID 530; active = well fitted curve in either direction with a large enough effect, not every such curve was filed as active;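 note: kinase came from lysate of stimulated human HepG2 cells; signal reports phosphorylation of biotinylated GST-cJun 1-79 at Ser73 with 10 µM ATP; series mostly up to about 57 µM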). Put shortly:
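Compound titrations were preincubated 15 minutes at room temperature with substrate, antibody and pre-activated JNK3-containing HepG2 lysate. Reactions were started with 10 uM ATP and stopped with EDTA-containing bead buffer for AlphaScreen detection.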
Background: In Alpha technology, singlet oxygen from a donor bead excites a nearby acceptor bead.

Assay [7] has as its target Cytochrome P450 3A4 (Homo sapiens) (UniProt P08684). As to the kind of experiment: qHTS Assay for Inhibitors and Substrates of Cytochrome P450 3A4 (AID 884). Note: potency is the fitted concentration of half-maximal effect; nearly all actives have a fitted effect of over 50% in size. Put shortly:
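20 nM human CYP3A4 with 25 uM Luciferin-PPXE (at KM) in 200 mM KPO4, preincubated 10 min with compound; NADPH regeneration started a 60 min RT reaction. Luciferin detected by luminescence, normalized to 57 uM ketoconazole as full inhibition.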

Assay [8] shares this target. Nature of the assay: qHTS Assay for Activators of Cytochrome P450 3A4 (AID 885). Note: nearly all actives have a fitted effect of over 65% in size. Put shortly:
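Quantitative HTS format: compounds preincubated with 20nM human CYP3A4 and Luciferin-PPXE substrate at KM, reaction started by NADPH regeneration, stopped after 60 min, luciferase luminescence read 20 min later.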

For assay [9], the target named is Cytochrome P450 2C9 (Homo sapiens) (UniProt P11712). As to the kind of experiment: qHTS Assay for Inhibitors and Substrates of Cytochrome P450 2C9 (AID 883). Note: nearly all actives have a fitted effect of over 60% in size. Note: potency is the fitted concentration of half-maximal effect. The gist of the method: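 Turnover of Luciferin-H (100uM, KM) by 10nM human CYP2C9 was measured over 60 min at 37C with NADPH regeneration; inhibitors and some substrates reduce luminescence. Data normalized to sulphaphenazole 57uM.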
Cytochrome P450 2C9 (Homo sapiens), sequence (P11712 whole entry, looked up): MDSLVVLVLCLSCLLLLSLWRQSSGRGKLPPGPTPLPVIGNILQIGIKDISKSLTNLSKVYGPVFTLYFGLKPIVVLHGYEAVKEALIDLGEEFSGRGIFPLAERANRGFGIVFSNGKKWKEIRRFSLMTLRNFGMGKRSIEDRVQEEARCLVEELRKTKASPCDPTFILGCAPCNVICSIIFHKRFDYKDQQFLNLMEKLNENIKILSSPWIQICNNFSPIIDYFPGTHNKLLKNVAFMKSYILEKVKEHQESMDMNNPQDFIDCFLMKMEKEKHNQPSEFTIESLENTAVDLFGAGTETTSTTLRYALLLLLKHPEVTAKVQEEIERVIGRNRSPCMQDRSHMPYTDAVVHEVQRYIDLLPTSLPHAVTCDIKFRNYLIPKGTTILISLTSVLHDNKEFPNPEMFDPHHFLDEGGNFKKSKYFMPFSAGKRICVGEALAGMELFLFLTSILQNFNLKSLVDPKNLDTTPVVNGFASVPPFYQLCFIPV

Assay [10] deals with Cytochrome P450 2C19 (Homo sapiens) (UniProt P33261). As to the kind of experiment: qHTS Assay for Inhibitors and Substrates of Cytochrome P450 2C19 (AID 899). Note: nearly all actives have a fitted effect of over 60% in size. The gist of the method: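 Reactions contain 5nM enzyme, 10uM Luciferin-H EGE (KM) and 50mM KPO4; compound preincubates 10 min at 37C, NADPH regeneration starts turnover for 60 min. Luminescence after detection reagent gives activity.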
Cytochrome P450 2C19 (Homo sapiens), sequence (P33261 whole entry, looked up): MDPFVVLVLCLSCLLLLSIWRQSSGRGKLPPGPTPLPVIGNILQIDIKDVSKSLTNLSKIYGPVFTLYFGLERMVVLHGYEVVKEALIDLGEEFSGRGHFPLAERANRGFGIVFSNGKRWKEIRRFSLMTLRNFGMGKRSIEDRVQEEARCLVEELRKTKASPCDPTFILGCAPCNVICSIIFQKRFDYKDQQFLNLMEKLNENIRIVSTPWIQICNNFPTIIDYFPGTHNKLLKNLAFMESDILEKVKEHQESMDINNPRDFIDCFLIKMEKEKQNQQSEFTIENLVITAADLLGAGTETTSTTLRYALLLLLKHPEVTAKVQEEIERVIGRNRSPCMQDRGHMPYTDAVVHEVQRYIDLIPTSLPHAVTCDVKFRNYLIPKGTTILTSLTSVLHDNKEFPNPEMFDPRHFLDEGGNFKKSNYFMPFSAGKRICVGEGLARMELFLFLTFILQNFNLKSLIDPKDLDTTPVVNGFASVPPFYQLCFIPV

A number with no mark means an inactive call. Results filed as inconclusive are left out. Active and inactive are the calls of the source. Unless noted, calls come from the whole dose curve; as a rule, active = well fitted curve in the direction sought with a large enough effect; inconclusive = small, poorly fitted or top-dose-only effect, or another doubt; inactive = no such curve, though single readings can be large; an effect the other way counts as inactive or inconclusive.

3',5'-cyclic-AMP phosphodiesterase 4B (Homo sapiens), sequence (Q07343 whole entry, looked up): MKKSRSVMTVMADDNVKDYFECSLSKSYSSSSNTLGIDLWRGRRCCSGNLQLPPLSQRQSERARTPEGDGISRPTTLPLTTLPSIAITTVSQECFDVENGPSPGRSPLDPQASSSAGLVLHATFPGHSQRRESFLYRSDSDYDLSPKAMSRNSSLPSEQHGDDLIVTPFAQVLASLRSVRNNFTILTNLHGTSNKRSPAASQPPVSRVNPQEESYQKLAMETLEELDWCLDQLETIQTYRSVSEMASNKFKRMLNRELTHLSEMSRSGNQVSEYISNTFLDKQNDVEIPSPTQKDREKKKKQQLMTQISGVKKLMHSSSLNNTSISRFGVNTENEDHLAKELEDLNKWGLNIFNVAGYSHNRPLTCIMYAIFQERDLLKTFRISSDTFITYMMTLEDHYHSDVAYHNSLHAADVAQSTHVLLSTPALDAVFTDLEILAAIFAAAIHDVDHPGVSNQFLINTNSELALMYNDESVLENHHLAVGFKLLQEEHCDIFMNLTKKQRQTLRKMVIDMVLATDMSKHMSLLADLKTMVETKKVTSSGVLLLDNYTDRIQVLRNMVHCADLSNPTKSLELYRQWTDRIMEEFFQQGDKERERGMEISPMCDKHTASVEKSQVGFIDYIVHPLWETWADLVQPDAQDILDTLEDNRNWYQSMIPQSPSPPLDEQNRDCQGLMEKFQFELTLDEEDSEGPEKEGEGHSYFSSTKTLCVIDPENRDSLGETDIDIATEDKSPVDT
Cytochrome P450 3A4 (Homo sapiens), sequence (P08684 whole entry, looked up): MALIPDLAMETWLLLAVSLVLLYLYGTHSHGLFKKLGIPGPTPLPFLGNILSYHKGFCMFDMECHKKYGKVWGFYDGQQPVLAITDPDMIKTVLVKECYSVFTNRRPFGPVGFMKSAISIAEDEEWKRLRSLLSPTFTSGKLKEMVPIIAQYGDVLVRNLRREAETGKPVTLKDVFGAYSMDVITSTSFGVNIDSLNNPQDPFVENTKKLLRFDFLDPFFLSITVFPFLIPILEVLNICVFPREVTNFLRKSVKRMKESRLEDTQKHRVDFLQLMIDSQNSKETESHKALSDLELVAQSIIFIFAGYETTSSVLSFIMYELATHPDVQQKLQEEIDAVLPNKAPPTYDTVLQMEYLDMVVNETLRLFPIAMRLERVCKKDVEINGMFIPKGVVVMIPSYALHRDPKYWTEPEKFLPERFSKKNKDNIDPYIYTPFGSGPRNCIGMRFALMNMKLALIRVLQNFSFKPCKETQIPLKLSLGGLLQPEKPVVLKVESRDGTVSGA
Cytochrome P450 1A2 (Homo sapiens), sequence (P05177 whole entry, looked up): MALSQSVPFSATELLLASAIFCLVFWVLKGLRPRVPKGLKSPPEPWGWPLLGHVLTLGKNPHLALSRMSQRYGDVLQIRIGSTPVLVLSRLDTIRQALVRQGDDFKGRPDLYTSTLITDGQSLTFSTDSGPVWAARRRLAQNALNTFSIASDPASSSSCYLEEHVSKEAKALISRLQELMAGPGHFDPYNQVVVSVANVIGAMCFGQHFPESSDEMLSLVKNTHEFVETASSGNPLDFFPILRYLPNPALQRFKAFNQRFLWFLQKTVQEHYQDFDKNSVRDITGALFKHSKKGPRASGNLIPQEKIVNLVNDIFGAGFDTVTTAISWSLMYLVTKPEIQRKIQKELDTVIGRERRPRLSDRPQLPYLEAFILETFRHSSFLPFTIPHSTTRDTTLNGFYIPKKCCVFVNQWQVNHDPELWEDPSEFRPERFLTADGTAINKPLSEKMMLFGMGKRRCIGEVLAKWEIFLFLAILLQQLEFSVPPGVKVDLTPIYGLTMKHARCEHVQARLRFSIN

For the molecule `CC(C)C[C@H]1C(=O)N2CCC[C@@H]2[C@]2(O)O[C@](NC(=O)[C@H]3C=C4c5cccc6[nH]cc(c56)C[C@H]4N(C)C3)(C(C)C)C(=O)N12`, the Potency in assay [1] was 31.6 µM (active); in assay [2] it was > 46 µM; in assay [3], > 46 µM. The molecule was called inactive in assay [4]. The Potency result in assay [5] was “inactive”.

For the molecule `CCCc1cc2c(n1Cc1ccc(C)cc1)C(C)C1CN(C(=O)c3ccccc3)C(C)(C(=O)OC)C21` (stereo unspecified), the Potency in [1] was 7.94 µM (active); in assay [7], 3.16 µM (active). Moreover, the molecule was classed as inactive in assay [6]. Also, the Potency result in assay [8] was “inactive”.

Regarding `C=C(CC1(C(C)NP(=O)(c2ccccc2)c2ccccc2)CC1)c1ccccc1` (stereo unspecified), the Potency in assay [1] was 15.8 µM (active); in assay [9], 7.94 µM (active); in assay [7], 3.98 µM (active). The call in [6] was inactive. The Potency result in assay [8] was “inactive”.

Consider `CCC/C=C(\CCC)C(NP(=O)(c1ccccc1)c1ccccc1)c1ccccc1` (stereo unspecified), for which the Potency in assay [1] is 15.8 µM (active); in assay [7], 6.31 µM (active). In [8], the Potency result was “inactive”.

For the molecule `C[C@H]1CCCC=CC2C[C@H](O)C[C@@H]2[C@H](O)/C=C\C(=O)O1` (stereo partly specified), the values for the Potency in assay [1], in assay [2] and in [3] were 15.8 µM (active), > 46 µM and > 46 µM, respectively. Further, the call in [6] and in assay [4] was inactive. In addition, the Potency entry in assay [8] is “inactive”.

Regarding `COc1ccc(C[C@@H]2NC[C@H](O)[C@H]2OC(C)=O)cc1`, the Potency result in assay [1], in [9] and in [10] was “inactive” each time. For the same molecule, the Potency in [2] and in assay [3] was > 46 µM each time. The outcome in assay [6] and in assay [4] was inactive.

For `COC(=O)[C@@]1(Cc2ccc(F)cc2)[C@H]2c3cc(C(=O)N(C)C)[nH]c3C[C@H]2CN1C(=O)c1ccccc1`, the Potency in [1] is 20 µM (active); in [7], 0.631 µM (active). The molecule was called inactive in [6] and in [4]. The Potency result in assay [8] is “inactive”.

For the molecule `CCCCCC[C@H]1C(=O)O[C@@H](C)[C@H](NC(=O)c2cccc(NC=O)c2O)C(=O)O[C@@H](C)[C@@H]1OC(=O)CC(C)C`, the Potency entry in assay [1], in [5] and in assay [10] was “inactive” in each case. Besides, the Potency in assay [2] and in assay [3] was > 46 µM each time. Besides, in assay [6], the molecule was called inactive.
